Pf Dd2 growth: P. falciparum Dd2 growth inhibitors, primary screen, SYBR Green fluorescence, single dose replicates; 72 h; active compounds read low; activity change, % at 10 µM; 2.3% of 94,000 active; AID 1159554, 2015; in the data active means activity change below about -80%; inconclusive means no clear call, values can overlap the other calls
C diff growth: C. difficile growth inhibitors, primary screen, HTS. Clostridium difficile clinical isolate growth, OD600, 24 h; active compounds read low. growth activity, negative = inhibition, % at 16 µg/mL (by protocol). 0.25% of 86,000 active;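 active means mean growth activity at or below -80% and every replicate also at or below -80%; inconclusive means mean at or below -80% but some replicate above -80%; inactive means mean growth activity above -80%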;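 further: 0% = DMSO wells and -100% = levofloxacin 16 µg/mL wells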
Tcruzi prolif: T. cruzi intracellular proliferation inhibitors, primary screen, cell-based, beta-gal Tulahuen parasites, NIH3T3 host, luminescence | AID 624255, 2012 | T. cruzi beta-gal in NIH3T3, GalScreen luminescence, 90 h | inhibition, % at 8.34 µM | 5.9% of 77,000 active;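 active means mean inhibition above about 93%, with at least 55% of replicates each passing it, limit read from the data, passing the limit was not always enough; inconclusive means only one of those two conditions holds; inactive means neither condition holds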
Active calls of the source: *; ? = inconclusive; / = no result given. A selection: hits, their analogues and other compounds. The true share with any hit is near 6.7%.

SMILES	Pf Dd2 growth	C diff growth	Tcruzi prolif
C[C@H](NC(=O)[C@H]1[C@H](CO)[C@H]2Cn3c(cccc3=O)[C@H]2N1CC1CC1)c1ccccc1	4.5	-3.1	50.2
COCC#Cc1cnc2c(c1)C(=O)N([C@H](C)CO)C[C@H](C)[C@@H](CN(C)C(=O)Cc1cccnc1)O2	30.2	0.8	/
C[C@@H]1CCCCO[C@H](CN(C)C(=O)Nc2ccc3c(c2)OCO3)[C@H](C)CN([C@H](C)CO)C(=O)c2cc(NC(=O)Cc3ccccc3)ccc2O1	-82.2*	0.8	73.8
O=C(C[C@@H]1CC[C@H]2[C@@H](COC[C@H](O)CN2Cc2cc(F)ccc2F)O1)N1CCc2ccccc2C1	-0.8	54.0	-4.5
C[C@@H]1CN([C@@H](C)CO)S(=O)(=O)c2ccc(/C=C/c3ccccc3)cc2O[C@@H]1CN(C)C(=O)c1ccccc1	-67.9	-1.4	127.1*
C[C@H]1CN([C@@H](C)CO)C(=O)c2cc(C#CCN(C)C)cnc2O[C@H]1CN(C)C(=O)CCN1CCCCC1	31.3	/	-40.3
COc1ccc2c3c(n(C)c2c1)[C@H](CO)NCC31CCN(S(=O)(=O)c2cccc(C)c2)CC1	-79.9	-2.3	/
CN(C)CC(=O)N1CC(=O)N2[C@H](CO)[C@@H](c3ccc(-c4ccc(C#N)cc4)cc3)[C@H]2C1	21.9	-3.2	/
CO[C@@H]1CN(C)C(=O)c2ccc(NS(C)(=O)=O)cc2OC[C@@H](C)N(C(=O)c2ccc3c(c2)OCO3)C[C@@H]1C	1.3	-0.1	35.8
OC[C@@H]1[C@H](c2ccc(C3=CCCC3)cc2)[C@@H](CNC2CCCC2)N1CC1CC1	-90.7*	41.6	/
Cc1ccccc1S(=O)(=O)N1[C@H](C#N)[C@@H](c2ccccc2)[C@H]1CO	28.3	-4.3	18.9
C[C@H]1CN([C@@H](C)CO)C(=O)c2cc(C#Cc3ccccn3)cnc2O[C@H]1CN(C)Cc1ccccc1	-7.4	-3.5	54.6
COc1ccc2c3c(n(C)c2c1)[C@H](CO)N(CC1CC1)CC31CCN(C(=O)CN2CCOCC2)CC1	-29.7	1.9	/
CO[C@@H]1CN(C)C(=O)c2ccc(NC(=O)c3ccc(F)cc3)cc2OC[C@@H](C)N(C(=O)c2ccc(F)cc2)C[C@@H]1C	-88.0*	/	59.8
O=C(CCN1CCCCC1)N[C@H]1CC[C@H](CCNS(=O)(=O)c2ccc(F)cc2)O[C@H]1CO	24.7	-2.0	-72.4
C[C@@H]1CCCCO[C@@H](CN(C)S(=O)(=O)c2ccc(Cl)cc2)[C@@H](C)CN([C@H](C)CO)C(=O)c2cc(NS(=O)(=O)c3ccccc3)ccc2O1	-54.3	1.9	94.0
C[C@@H]1CCCCO[C@H](CN(C)S(=O)(=O)c2ccc(F)cc2)[C@@H](C)CN([C@@H](C)CO)C(=O)c2cc(NC(=O)Nc3ccc(C(F)(F)F)cc3)ccc2O1	-84.5*	/	86.0
Cc1ccc(-c2ccc3c(c2)O[C@H](CN(C)Cc2ccc(C(=O)O)cc2)[C@H](C)CN([C@H](C)CO)S3(=O)=O)cc1	-14.5	-1.9	18.3
COc1ccc2c3c([nH]c2c1)[C@H](CO)N(C(=O)Cc1ccccc1)CC31CCN(C)CC1	-14.0	0.0	/
CCC(=O)N(C)C[C@H]1Oc2cc(C#CC3CCCCC3)ccc2S(=O)(=O)N([C@@H](C)CO)C[C@@H]1C	-68.1	-8.7	104.2
O=C(c1cccc(F)c1)N1CCCCN2[C@H](C1)[C@H](c1ccc(-c3ccc(F)cc3)cc1)[C@@H]2CO	21.0	26.6	82.6
C/C=C/c1ccc2c(c1)[C@H]1[C@H](CCN1S(=O)(=O)c1cccc(F)c1)[C@@H](CO)N2	-93.0*	-4.4	/
C[C@@H]1CN([C@@H](C)CO)C(=O)Cc2cc(NS(=O)(=O)c3ccc(Cl)cc3)ccc2O[C@@H]1CN(C)Cc1ccccc1	-30.4	2.5	71.5
C/C=C/c1cnc2c(c1)C(=O)N([C@H](C)CO)C[C@H](C)[C@H](CN(C)C(=O)Nc1ccccc1F)O2	29.7	1.7	19.3
CCCC(=O)N1CC2(CN(C(C)=O)C2)c2c(n(C)c3cc(OC)ccc23)[C@H]1CO	1.8	-9.4	/
SMILES	Pf Dd2 growth	C diff growth	Tcruzi prolif
CN(C)C(=O)c1cccc(-c2cccc(-c3nc(C(=O)NC4CCCCC4)cc4c3[C@@H](CCO)N([S@](=O)C(C)(C)C)C4)c2)c1	-87.2*	/	59.2
C[C@@H]1CCCCO[C@@H](CN(C)Cc2ccc(Cl)c(Cl)c2)[C@H](C)CN([C@@H](C)CO)C(=O)c2cc(NC(=O)Nc3ccc(C(F)(F)F)cc3)ccc2O1	-84.8*	16.5	72.2
CC(=O)N(C)C[C@@H]1Oc2cc(C#CCC3CCCC3)ccc2S(=O)(=O)N([C@@H](C)CO)C[C@@H]1C	-38.9	-7.3	20.7
COc1ccccc1CN1C[C@H](C)[C@@H](OC)CN(C)C(=O)c2cc(NC(C)=O)ccc2OC[C@H]1C	-22.9	/	-15.0
C[C@@H]1CN([C@H](C)CO)C(=O)Cc2cc(NC(=O)NC3CCCCC3)ccc2O[C@H]1CN(C)Cc1ccc(C(F)(F)F)cc1	-15.8	1.3	75.5
C[C@H](CO)N1C[C@H](C)[C@@H](CN(C)Cc2ccccc2)OCCCC[C@H](C)Oc2ccc(NS(=O)(=O)c3ccccc3)cc2C1=O	24.3	/	21.0
